Results from PubChem BioAssay AID651561 (Sanford-Burnham Center for Chemical Genomics, 2012).
The other results are listed elsewhere or left out. The source made the active and inactive calls. Rule as the data show it: active = IC50 below about 20 µM; inactive = the rest.

assay: mitochondrial permeability transition pore inhibitors, dose response, biochemical, absorbance, uHTS hits (AID 651561); conditions: isolated mitochondria swelling

SMILES | IC50
COc1ccc(C2NCc3ccc4c(c3-n3cccc32)OCO4)cc1OC (stereo not drawn) | 26.9 µM (inactive)
O=Cc1cn(Cc2ccc(F)cc2Cl)c2ccccc12 | 32.3 µM (inactive)
CC(Cc1ccccc1)NCCC(c1ccccc1)c1ccccc1 (stereo not drawn) | 4.21 µM (active)
